Assay outcomes from PubChem BioAssay.
MEKK2mut PB1 HTS = signal of MEK5 binding to mutant human MEKK2 PB1 domain; AID 1530; 0.35% of 290,000 active; bead flow cytometry, Alexa488-MEK5 binding to MEKK2 mutant; percent response, % at 10 µM; in the data active = percent response above about 24%, passing the limit was not always enough
MEKK3 PB1 HTS = modulators (inhibitors or enhancers) of MEK5 binding to human MEKK3 PB1 domain. 1.4% of 290,000 active. AID 1529. bead-based flow cytometry, Alexa488-MEK5 binding to MEKK3; actives lie on both sides; 0 = blocked by unlabeled MEK5, 100 = vehicle. binding response (% of control), % at 10 µM;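 active = binding response more than 3 SD above or below the average of its plate-row segment, actives on both sides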;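 note: Alexa488 bead fluorescence after subtracting the streptavidin-only scavenger bead signal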
Target sequence (Q99759 whole entry, looked up, the tested form may be a part): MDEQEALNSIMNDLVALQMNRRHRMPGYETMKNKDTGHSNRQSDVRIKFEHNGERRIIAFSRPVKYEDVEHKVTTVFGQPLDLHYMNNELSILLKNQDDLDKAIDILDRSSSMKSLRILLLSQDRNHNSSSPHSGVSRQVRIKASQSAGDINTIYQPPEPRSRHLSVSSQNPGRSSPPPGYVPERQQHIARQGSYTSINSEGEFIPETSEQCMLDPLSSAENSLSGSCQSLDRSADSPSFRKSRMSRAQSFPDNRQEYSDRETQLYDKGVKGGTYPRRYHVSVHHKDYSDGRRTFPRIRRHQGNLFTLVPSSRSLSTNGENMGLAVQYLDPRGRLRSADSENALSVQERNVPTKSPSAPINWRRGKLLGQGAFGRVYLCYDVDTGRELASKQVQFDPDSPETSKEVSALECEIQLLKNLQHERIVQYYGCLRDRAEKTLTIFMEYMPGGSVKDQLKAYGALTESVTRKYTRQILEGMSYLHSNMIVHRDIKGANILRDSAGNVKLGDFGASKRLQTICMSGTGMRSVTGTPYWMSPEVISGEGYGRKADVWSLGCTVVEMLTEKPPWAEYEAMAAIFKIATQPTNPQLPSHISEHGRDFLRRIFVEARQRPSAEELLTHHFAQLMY
dFosB activator = activators of mouse delta FosB homodimer | P13346 | purified delta FosB, TAMRA-CDK5 oligo fluorescence polarization; percent of positive-control signal above neutral wells | activation, % at 25 µM | 0.99% of 340,000 active | AID 493131;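 active = mean activation above about 17%, with every replicate also reaching it, limit read from the data, passing the limit was not always enough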
DNA FID counter = counter-screen for HCV NS3 helicase inhibitors: DNA intercalator displacement; DNA fluorescent intercalator displacement, fluorescence; inhibition, % at 7.9 µM; 0.17% of 290,000 active; AID 1845; in the data active = inhibition above about 37%;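 note: 0% = vehicle and 100% = reference compound; higher means more ethidium bromide displaced from hairpin DNA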
MEKK2 WT-MEK5 = raises or lowers MEK5 binding to wildtype human MEKK2 PB1 domain; AID 1531; Q9Y2U5; 1.1% of 290,000 active; bead flow cytometry, Alexa488-MEK5 binding to MEKK2 WT; actives lie on both sides; binding response (% of control), % at 10 µM; in the data active = binding response below about 67% or above about 130%
MEKK2wt confirm = raises or lowers MEK5 binding to wildtype human MEKK2, retest. shares compounds with MEKK3 PB1 HTS. bead flow cytometry, Alexa488-MEK5 binding to MEKK2 WT; actives lie on both sides. binding response (% of control), % at 10 µM. 2.4% of 5,900 active. AID 1892; in the data active = binding response below about 16% or above about 210%; inactive = in between
MEKK2mut-MEK5 = signal of MEK5 binding to mutant human MEKK2, retest; bead flow cytometry, Alexa488-MEK5 binding to MEKK2 mutant; percent response, % at 10 µM; 2% of 5,900 active; shares compounds with MEKK3 PB1 HTS; in the data active = percent response mostly above about 71%, no sharp cut-off; inactive = mostly below about 38%;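 note: higher means compound restores mutant binding toward wildtype level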
MEKK3 confirm = MEKK3-MEK5 PB1 inhibition, single concentration confirmation; shares compounds with MEKK3 PB1 HTS; bead flow cytometry, Alexa488-MEK5 binding to MEKK3; stronger effect = lower value; binding response (% of control), % at 10 µM; 1.8% of 5,900 active; AID 1894;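 active = binding response below 72% of control, or above a set upper limit, though filed actives all read lower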;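 note: 100% = DMSO only wells and 0% = binding blocked by excess unlabeled MEK5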
* hit, by the source's call; ? = inconclusive; . = no result shown; [ ] = remark or other dose. The list is not random: actives were taken first. Their share in the collection is about 2.9%.

SMILES	MEKK2mut PB1 HTS	MEKK3 PB1 HTS	dFosB activator	DNA FID counter	MEKK2 WT-MEK5	MEKK2wt confirm	MEKK2mut-MEK5	MEKK3 confirm
O=C(N/N=C/C(Cl)=C/c1ccc([N+](=O)[O-])cc1)C(=O)Nc1cccc(C(=O)O)c1	-1	102	-7	-12	97	.	.	.
C#CCOCCOCCOCCNc1nc(N2CCOCC2)nc(N2CCN(C(=O)[C@H](Cc3ccc(O)cc3)n3cc([C@@H](N)CC(C)C)nn3)CC2)n1	8	103	-3	19	113	.	.	.
CN(C)c1ccc(/C=C2/C=C(c3ccc4c(c3)CCCC4)OC2=O)cc1	-8	73*[inhibitor]	-8	-9	68	81	-1	83
COc1ccc(N(C(=O)CNC(=O)c2cccs2)C(C(=O)NCC2CCCO2)c2ccccc2)cc1 (stereo unspecified)	-19	5.0*[inhibitor]	-13	-28	6.0*[inhibitor]	105	4	104
OC(CNCC1CCCO1)Cn1c2ccc(Cl)cc2c2cc(Cl)ccc21 (stereo unspecified)	34	104	-76	25	187*	170	49	113
Cc1ccc(NC(=O)Cn2cc(S(=O)(=O)c3ccc(F)cc3)c(=O)c3cc(F)ccc32)cc1	-7	67	-8	2	83	.	.	.
CCOC(=O)c1c(NC(=O)C(=O)N/N=C/c2ccccc2O)sc2c1CCCCC2	0	137*	-4	-1	105	100	0	103
C=CCc1ccc(OCCCOc2ccc(C)c(C)c2)c(OC)c1	-10	80*[inhibitor]	-3	-3	91	99	-6	99
CCCCCc1cc(=O)oc2c(C(CCN3CCCCC3)c3ccc4c(c3)OCO4)c(OC)cc(OC)c12 (stereo unspecified)	50*	110	?	.	203*	226*	73*	108
O=C(CN1CCC(C(=O)c2ccc(F)cc2)CC1)Nc1ccc(F)cc1	2	46*[inhibitor]	-3	-1	66	99	-4	101
COc1ccc(C(=O)C[n+]2ccc(N(C)C)cc2)cc1	29	135*	2	1	120	105	-4	105
CCOC(=O)N1CCN(C(=O)c2ccc3c(=O)n(-c4ccc(F)cc4)c(=S)[nH]c3c2)CC1	-21	1.0*[inhibitor]	2	-5	0.0*[inhibitor]	94	-1	87
COc1ccc(NC(=O)CSc2ccc3c4c(cccc24)C(=O)c2ccccc2-3)cc1	-9	93	-8	3	56*[inhibitor]	68	-18	90
CCCCNC(C(=O)Nc1ccc([N+](=O)[O-])cc1Br)c1ccccc1 (stereo unspecified)	1	96	6	7	102	.	.	.
O=C1CCCc2c1[nH]c1ccccc21	6	128*	-5	2	104	107	4	102
COc1ccc(-c2cnnc(N/N=C/c3ccc(O)c(O)c3)n2)cc1	0	97	-13	-11	102	.	.	.
COc1ccc(C(=O)CN2C(=O)NC3(CCCCC3)C2=O)cc1OC	7	146*	-3	-13	125	102	7	106
CC(C)(C)c1ccc(/C=N/NC(=O)C(=O)NCCCN2CCOCC2)cc1	-2	105	-3	3	101	.	.	.
O=C1c2ccccc2S(=O)(=O)N1CC(O)Cn1ccc2ccccc21 (stereo unspecified)	81*	97	-10	-16	31*	87	-3	100
CCOC(=O)c1c(N)sc2c1CCCC2	-9	52*[inhibitor]	-7	-11	64	101	0	100
COC(=O)CCC(=O)OC1(C)C(=O)C=C2C=C(C3CC3)N(C(CO)CO)C=C2C1=O (stereo unspecified)	3	124	-2	.	151*	104	2	101
CN(C)c1ccc(C(CNC(=O)Cc2cccc3ccccc23)N(C)C)cc1 (stereo unspecified)	1	102	-16	10	107	.	.	.
CCN(C(=O)CSc1nncn1-c1ccccc1)c1c(N)n(Cc2ccccc2)c(=O)[nH]c1=O	-2	63*[inhibitor]	5	-6	89	102	-3	103
N#C/C(=C\c1ccccc1OCc1ccc(C(=O)O)cc1)c1ccccc1	-14	50*[inhibitor]	3	-29	55	110	2	100
O=C(O)CCSc1nnc(SCC(=O)NC2CCS(=O)(=O)C2)s1 (stereo unspecified)	.	.	8	.	.	.	.	.
SMILES	MEKK2mut PB1 HTS	MEKK3 PB1 HTS	dFosB activator	DNA FID counter	MEKK2 WT-MEK5	MEKK2wt confirm	MEKK2mut-MEK5	MEKK3 confirm
CC(=O)ONC(=Nc1ccccc1)c1nonc1N	-46	47*[inhibitor]	-6	-2	52	109	3	101
NC(=O)C1CCN(C(=O)C2CCN(C(=O)Nc3ccccc3)CC2)CC1	.	.	-4	.	.	.	.	.
O=C(NCCN1CCOCC1)c1cc(Sc2ccc(F)cc2F)nc2ccccc12	4	100	-7	0	107	.	.	.
CCCCC(CC)Cn1c(N)c(C#N)c2nc3ccccc3nc21 (stereo unspecified)	54*	118	0	0	183*	100	-1	105
CCN(CCNC(=O)C1CCN(c2nnc(-n3cccc3)s2)CC1)c1ccccc1	-1	98	-1	-16	99	.	.	.
COc1ccc(CCC(C)NCCc2ccc(Cl)cc2Cl)cc1 (stereo unspecified)	17	105	-6	24	152*	125	13	103
COC(=O)c1ccccc1NC(=O)NC1CCCCC1	-4	101	-3	-6	100	.	.	.
NS(=O)(=O)c1cccc(NC(=O)c2cccc(N3C(=O)c4ccccc4C3=O)c2)c1	.	.	-11	.	.	.	.	.
Cc1ccc(NC(=O)CCc2ccc(S(=O)(=O)N3CCOCC3)cc2)c(Cl)c1	.	.	-11	.	.	.	.	.
COc1ccc(CNc2nc(-c3cccnc3)nn2C(=O)CC(C)C)cc1	5	102	-8	-16	107	.	.	.
COc1ccc(CCNCC2C(Oc3ccc(Cl)cc3)C(=O)N2c2ccccc2C)cc1OC (stereo unspecified)	32	106	9	19	155*	126	12	102
C=C[C@@H](C)N(Cc1ccc(OC)cc1)S(=O)(=O)N(Cc1ccccc1)[C@H](C=C)C(C)C	.	.	1	.	.	.	.	.
CC12CC3CC(C)(C1)CC(Nc1nc(N4CCOCC4)nc4ccccc14)(C3)C2	32	114	-7	0	151*	144	18	108
O=c1[nH]c(CN2CCN(Cc3ccccc3)CC2)nc2scc(-c3ccccc3)c12	-33	85	7	6	78	.	.	.
